Data as given in the supplement of paper PMC12282887.
± gives the standard deviation of the averaged measurements.

How the values were obtained:
Assay in all cases: promoter activity interaction Z-score (Lux/OD deviation from empty-vector control); higher = stronger promoter induction by the compound
[1] = test system: E. coli BW25113 micFp lux reporter
Method in brief: (§1)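 At 37°C, E. coli BW25113 reporter cultures in 40 µl LB Lennox in 384-well plates were read for OD600 and luminescence every 30 min for 12 h. Windows were 0–8 h for wild type and 1–9 h for deletion strains, and wells under 10% of the median growth value were removed. The score is the Z-transformed residual of growth-normalised luminescence against a control fit.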

[2] = test system: E. coli BW25113 ompFp lux reporter
Method in brief: as §1

[3] = test system: E. coli BW25113 robp lux reporter
Method in brief: as §1

[4] = test system: E. coli BW25113 soxSp lux reporter
Method in brief: as §1

[5] = test system: E. coli BW25113 tolCp lux reporter
Method in brief: as §1

[6] = test system: E. coli BW25113 acrABp lux reporter
Method in brief: as §1

[7] = 91.1 µg/ml, genetic background: Δrob
[8] = 91.1 µg/ml, genetic background: ΔsoxS
[9] = 11.4 µg/ml, genetic background: wild type
[10] = 11.4 µg/ml, genetic background: ΔmarA
[11] = 11.4 µg/ml, genetic background: Δrob
[12] = 11.4 µg/ml, genetic background: ΔsoxS
[13] = 22.8 µg/ml, genetic background: wild type
[14] = 22.8 µg/ml, genetic background: ΔmarA
[15] = 22.8 µg/ml, genetic background: Δrob
[16] = 22.8 µg/ml, genetic background: ΔsoxS
[17] = 45.5 µg/ml, genetic background: wild type
[18] = 45.5 µg/ml, genetic background: ΔmarA
[19] = 45.5 µg/ml, genetic background: Δrob
[20] = 45.5 µg/ml, genetic background: ΔsoxS
[21] = 91.1 µg/ml, genetic background: wild type
[22] = 91.1 µg/ml, genetic background: ΔmarA
[23] = 1.7 µg/ml, genetic background: wild type
[24] = 1.7 µg/ml, genetic background: ΔmarA
[25] = 1.7 µg/ml, genetic background: Δrob
[26] = 1.7 µg/ml, genetic background: ΔsoxS
[27] = 3.5 µg/ml, genetic background: wild type
[28] = 3.5 µg/ml, genetic background: ΔmarA
[29] = 3.5 µg/ml, genetic background: Δrob
[30] = 3.5 µg/ml, genetic background: ΔsoxS
[31] = 6.9 µg/ml, genetic background: wild type
[32] = 6.9 µg/ml, genetic background: ΔmarA
[33] = 6.9 µg/ml, genetic background: Δrob
[34] = 6.9 µg/ml, genetic background: ΔsoxS
[35] = 13.9 µg/ml, genetic background: wild type
[36] = 13.9 µg/ml, genetic background: ΔmarA
[37] = 13.9 µg/ml, genetic background: Δrob
[38] = 13.9 µg/ml, genetic background: ΔsoxS

SMILES: Cn1c(=O)[nH]c2[nH]c(=O)[nH]c2c1=O [1-Methyluric acid]
- promoter activity interaction Z-score [1, 7]: -0.0667 ± 0.089
- promoter activity interaction Z-score [1, 8]: 0.409 ± 0.52
- promoter activity interaction Z-score [2, 9]: 0.326 ± 0.31
- promoter activity interaction Z-score [2, 10]: 0.693 ± 0.12
- promoter activity interaction Z-score [2, 11]: 0.46 ± 0.48
- promoter activity interaction Z-score [2, 12]: 0.431 ± 0.45
- promoter activity interaction Z-score [2, 13]: 0.321 ± 0.41
- promoter activity interaction Z-score [2, 14]: 0.558 ± 0.49
- promoter activity interaction Z-score [2, 15]: 0.739 ± 0.54
- promoter activity interaction Z-score [2, 16]: 0.326 ± 0.25
- promoter activity interaction Z-score [2, 17]: -0.32 ± 0.069
- promoter activity interaction Z-score [2, 18]: 0.0147 ± 0.41
- promoter activity interaction Z-score [2, 19]: -1.23 ± 0.62
- promoter activity interaction Z-score [2, 20]: -0.438 ± 0.48
- promoter activity interaction Z-score [2, 21]: 0.135 ± 0.01
- promoter activity interaction Z-score [2, 22]: 0.619 ± 0.048
- promoter activity interaction Z-score [2, 7]: -0.101 ± 0.29
- promoter activity interaction Z-score [2, 8]: 0.374 ± 1.1
- promoter activity interaction Z-score [3, 9]: -0.269 ± 0.61
- promoter activity interaction Z-score [3, 10]: 0.351 ± 0.24
- promoter activity interaction Z-score [3, 11]: 0.112 ± 0.039
- promoter activity interaction Z-score [3, 12]: 0.0211 ± 0.46
- promoter activity interaction Z-score [3, 13]: 0.161 ± 0.081
- promoter activity interaction Z-score [3, 14]: 0.493 ± 0.4
- promoter activity interaction Z-score [3, 15]: 0.0711 ± 0.33
- promoter activity interaction Z-score [3, 16]: -0.912 ± 0.1
- promoter activity interaction Z-score [3, 17]: -0.286 ± 0.13
- promoter activity interaction Z-score [3, 18]: -0.426 ± 0.29
- promoter activity interaction Z-score [3, 19]: -1.18 ± 0.44
- promoter activity interaction Z-score [3, 20]: -0.966 ± 0.2
- promoter activity interaction Z-score [3, 21]: 0.057 ± 0.46
- promoter activity interaction Z-score [3, 22]: 0.0892 ± 0.25
- promoter activity interaction Z-score [3, 7]: -0.403 ± 0.09
- promoter activity interaction Z-score [3, 8]: -0.691 ± 0.56
- promoter activity interaction Z-score [4, 9]: 0.261 ± 0.1
- promoter activity interaction Z-score [4, 10]: 0.522 ± 0.037
- promoter activity interaction Z-score [4, 11]: 0.347 ± 0.19
- promoter activity interaction Z-score [4, 12]: 0.264 ± 0.44
- promoter activity interaction Z-score [4, 13]: 0.256 ± 0.0038
- promoter activity interaction Z-score [4, 14]: 0.598 ± 0.099
- promoter activity interaction Z-score [4, 15]: 0.475 ± 0.19
- promoter activity interaction Z-score [4, 16]: 0.221 ± 0.36
- promoter activity interaction Z-score [4, 17]: 0.22 ± 0.037
- promoter activity interaction Z-score [4, 18]: 0.334 ± 0.14
- promoter activity interaction Z-score [4, 19]: 0.132 ± 0.069
- promoter activity interaction Z-score [4, 20]: -0.0814 ± 0.51
- promoter activity interaction Z-score [4, 21]: 0.104 ± 0.3
- promoter activity interaction Z-score [4, 22]: 0.366 ± 0.082
- promoter activity interaction Z-score [4, 7]: 0.122 ± 0.097
- promoter activity interaction Z-score [4, 8]: 0.0852 ± 0.84
- promoter activity interaction Z-score [5, 9]: -0.101 ± 0.82
- promoter activity interaction Z-score [5, 10]: 0.236 ± 0.64
- promoter activity interaction Z-score [5, 11]: 0.123 ± 0.14
- promoter activity interaction Z-score [5, 12]: 0.273 ± 0.67
- promoter activity interaction Z-score [5, 13]: 0.46 ± 0.55
- promoter activity interaction Z-score [5, 14]: 0.0925 ± 0.54
- promoter activity interaction Z-score [5, 15]: 1.34 ± 1.4
- promoter activity interaction Z-score [5, 16]: -0.689 ± 1
- promoter activity interaction Z-score [5, 17]: 0.324 ± 0.25
- promoter activity interaction Z-score [5, 18]: 0.169 ± 0.61
- promoter activity interaction Z-score [5, 19]: -0.992 ± 0.65
- promoter activity interaction Z-score [5, 20]: 0.413 ± 0.89
- promoter activity interaction Z-score [5, 21]: 0.769 ± 0.93
- promoter activity interaction Z-score [5, 22]: 0.232 ± 0.41
- promoter activity interaction Z-score [5, 7]: 0.664 ± 0.066
- promoter activity interaction Z-score [5, 8]: 0.553 ± 0.38

SMILES: NC(=O)c1cc[n+](CC2=C(C(=O)[O-])N3C(=O)[C@@H](NC(=O)[C@@H](c4ccccc4)S(=O)(=O)O)[C@H]3SC2)cc1 [Cefsulodin]
- promoter activity interaction Z-score [6, 23]: 0.269 ± 0.15
- promoter activity interaction Z-score [6, 24]: 0.601 ± 0.24
- promoter activity interaction Z-score [6, 25]: -0.158 ± 0.15
- promoter activity interaction Z-score [6, 26]: -0.315 ± 0.077
- promoter activity interaction Z-score [6, 27]: 0.0267 ± 0.076
- promoter activity interaction Z-score [6, 28]: 0.343 ± 0.28
- promoter activity interaction Z-score [6, 29]: 0.17 ± 0.29
- promoter activity interaction Z-score [6, 30]: -0.28 ± 0.31
- promoter activity interaction Z-score [6, 31]: 0.306 ± 0.13
- promoter activity interaction Z-score [6, 32]: -0.189 ± 0.29
- promoter activity interaction Z-score [6, 33]: -0.455 ± 0.052
- promoter activity interaction Z-score [6, 34]: -0.399 ± 0.055
- promoter activity interaction Z-score [6, 35]: 0.379 ± 0.28
- promoter activity interaction Z-score [6, 36]: -0.532 ± 0.81
- promoter activity interaction Z-score [6, 37]: 0.198 ± 0.17
- promoter activity interaction Z-score [6, 38]: 0.0814 ± 0.14
- promoter activity interaction Z-score [1, 23]: 0.14 ± 0.014
- promoter activity interaction Z-score [1, 24]: -0.0463 ± 0.21
- promoter activity interaction Z-score [1, 25]: 0.0953 ± 0.35
- promoter activity interaction Z-score [1, 26]: -0.338 ± 0.047
- promoter activity interaction Z-score [1, 27]: 0.0738 ± 0.052
- promoter activity interaction Z-score [1, 28]: -0.0526 ± 0.14
- promoter activity interaction Z-score [1, 29]: -0.0549 ± 0.0043
- promoter activity interaction Z-score [1, 30]: -0.224 ± 0.027
- promoter activity interaction Z-score [1, 31]: 0.373 ± 0.2
- promoter activity interaction Z-score [1, 32]: -0.161 ± 0.17
- promoter activity interaction Z-score [1, 33]: 0.046 ± 0.26
- promoter activity interaction Z-score [1, 34]: -0.32 ± 0.14
- promoter activity interaction Z-score [1, 35]: 0.27 ± 0.18
- promoter activity interaction Z-score [1, 36]: -0.237 ± 0.007
- promoter activity interaction Z-score [1, 37]: -0.0142 ± 0.099
- promoter activity interaction Z-score [1, 38]: -0.324 ± 0.022
- promoter activity interaction Z-score [2, 23]: 0.0922 ± 0.034
- promoter activity interaction Z-score [2, 24]: -0.437 ± 0.1
- promoter activity interaction Z-score [2, 25]: 0.00718 ± 0.63
- promoter activity interaction Z-score [2, 26]: -0.453 ± 0.23
- promoter activity interaction Z-score [2, 27]: 0.101 ± 0.094
- promoter activity interaction Z-score [2, 28]: 0.0789 ± 0.37
- promoter activity interaction Z-score [2, 29]: -0.19 ± 0.099
- promoter activity interaction Z-score [2, 30]: -0.294 ± 0.097
- promoter activity interaction Z-score [2, 31]: 0.254 ± 0.0045
- promoter activity interaction Z-score [2, 32]: -0.42 ± 0.15
- promoter activity interaction Z-score [2, 33]: -0.561 ± 0.17
- promoter activity interaction Z-score [2, 34]: -0.258 ± 0.67
- promoter activity interaction Z-score [2, 35]: 2.4 ± 0.66
- promoter activity interaction Z-score [2, 36]: 1.43 ± 0.62
- promoter activity interaction Z-score [2, 37]: 1.29 ± 0.045
- promoter activity interaction Z-score [2, 38]: 0.329 ± 1.2
- promoter activity interaction Z-score [3, 23]: 0.353 ± 0.3
- promoter activity interaction Z-score [3, 24]: -0.684 ± 0.45
- promoter activity interaction Z-score [3, 25]: -0.402 ± 0.66
- promoter activity interaction Z-score [3, 26]: -0.564 ± 0.41
- promoter activity interaction Z-score [3, 27]: 0.22 ± 0.28
- promoter activity interaction Z-score [3, 28]: -0.459 ± 0.031
- promoter activity interaction Z-score [3, 29]: -0.153 ± 0.28
- promoter activity interaction Z-score [3, 30]: -0.0266 ± 0.11
- promoter activity interaction Z-score [3, 31]: 0.775 ± 0.033
- promoter activity interaction Z-score [3, 32]: -1.06 ± 0.66
- promoter activity interaction Z-score [3, 33]: -0.421 ± 0.63
- promoter activity interaction Z-score [3, 34]: -0.255 ± 0.017
- promoter activity interaction Z-score [3, 35]: -0.0503 ± 0.35
- promoter activity interaction Z-score [3, 36]: -0.32 ± 0.51
- promoter activity interaction Z-score [3, 37]: -0.936 ± 0.25
- promoter activity interaction Z-score [3, 38]: -1.59 ± 0.21
- promoter activity interaction Z-score [4, 23]: 0.243 ± 0.14
- promoter activity interaction Z-score [4, 24]: 0.0161 ± 0.021
- promoter activity interaction Z-score [4, 25]: 0.337 ± 0.44
- promoter activity interaction Z-score [4, 26]: -0.145 ± 0.16
- promoter activity interaction Z-score [4, 27]: 0.223 ± 0.013
- promoter activity interaction Z-score [4, 28]: 0.0152 ± 0.069
- promoter activity interaction Z-score [4, 29]: 0.186 ± 0.38
- promoter activity interaction Z-score [4, 30]: 0.0422 ± 0.085
- promoter activity interaction Z-score [4, 31]: 0.195 ± 0.0077
- promoter activity interaction Z-score [4, 32]: -0.0335 ± 0.17
- promoter activity interaction Z-score [4, 33]: 0.0477 ± 0.44
- promoter activity interaction Z-score [4, 34]: -0.0923 ± 0.35
- promoter activity interaction Z-score [4, 35]: 0.167 ± 0.16
- promoter activity interaction Z-score [4, 36]: -0.302 ± 0.11
- promoter activity interaction Z-score [4, 37]: -0.117 ± 0.011
- promoter activity interaction Z-score [4, 38]: -0.0117 ± 0.15
- promoter activity interaction Z-score [5, 23]: 0.715 ± 0.94
- promoter activity interaction Z-score [5, 24]: -0.256 ± 0.052
- promoter activity interaction Z-score [5, 25]: 0.191 ± 0.14
- promoter activity interaction Z-score [5, 26]: -1.1 ± 0.63
- promoter activity interaction Z-score [5, 27]: -0.195 ± 0.71
- promoter activity interaction Z-score [5, 28]: -0.0142 ± 0.11
- promoter activity interaction Z-score [5, 29]: 0.0051 ± 0.65
- promoter activity interaction Z-score [5, 30]: -0.229 ± 0.0049
- promoter activity interaction Z-score [5, 31]: 0.976 ± 0.34
- promoter activity interaction Z-score [5, 32]: -0.562 ± 0.45
- promoter activity interaction Z-score [5, 33]: -0.0786 ± 0.68
- promoter activity interaction Z-score [5, 34]: -0.444 ± 0.1
- promoter activity interaction Z-score [5, 35]: -0.259 ± 0.34
- promoter activity interaction Z-score [5, 36]: -0.283 ± 0.28
- promoter activity interaction Z-score [5, 37]: -0.0472 ± 0.28
- promoter activity interaction Z-score [5, 38]: -0.088 ± 0.34
